RECQ1 inh = blocks DNA unwinding by human RECQ1. P46063. RECQ1 DNA unwinding, red fluorescence kinetic read. Potency, µM (series often up to 57.3 µM), without a hit: at the highest dose activity, negative = inhibition, usual class: inhibitors. 240,000 compounds, 0.54% hits. AID 2549;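 also: plate controls were vehicle for no effect and no enzyme for full effect; nearly all actives have a fitted effect of over 30% in size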
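50 nM RECQ1T1 preincubated 15 min with compound in Tris pH 8.0 buffer with MgCl2, DTT, Tween-20 and 2.5 ug/ml poly(dI-dC); started with 200 nM TAMRA/BHQ-2 forked duplex and 2 mM ATP. Unwinding read as fluorescence (525/598 nm), two reads 2 h apart.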
BLM inh = blocks DNA unwinding by human BLM helicase; P54132; recombinant BLM DNA unwinding, fluorescence dequenching; Potency, µM (highest dose often 56.1 µM), without a hit: at the top dose activity change, negative = inhibition, most hits filed as inhibitors; 350,000 compounds, 0.2% hits; AID 2528;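 also: plate controls were vehicle for no effect and no enzyme for full effect; nearly all actives have a fitted effect of over 35% in size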
APE1 inh = APE1 (human) endonuclease inhibition | 350,000 compounds, 0.35% hits | AID 2517 | Potency, µM (top dose mostly 65.8 µM), inactives show at the highest dose activity change, negative = inhibition, hits mostly inhibitors | recombinant APE1, TAMRA/BHQ-2 abasic DNA cleavage fluorescence | P27695;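 also: plate controls were vehicle for no effect and reference inhibitor for full effect; nearly all actives have a fitted effect of over 55% in size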
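Step 1: APE1 (0.75 nM) with compound, 15 min RT. Step 2: add 50 nM fluorophore/quencher THF duplex. Step 3: three fluorescence reads 60 s apart (525/598 nm); read 3 minus read 1 = reaction progress.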
TDP1 inh = blocks human tyrosyl-DNA phosphodiesterase 1; Q9NUW8; recombinant TDP1, AlphaScreen DNA substrate cleavage; Potency, µM (top dose mostly 130 µM), for inactives: at the highest dose activity change, negative = inhibition, usual class: inhibitors; 350,000 compounds, 0.28% hits; also: nearly all actives have a fitted effect of over 40% in size
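Enzyme-compound mixtures sat 15 min at room temperature, followed by a 5 min reaction with 15 nM final substrate and 10 min with AlphaScreen beads. Recombinant human Tdp1 was used at 1 nM final.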
L3MBTL1 inh = inhibitors of human L3MBTL1. Potency, µM (top dose mostly 57.1 µM), inactives show at the top dose activity, negative = inhibition, hits mostly inhibitors. Q9Y468. AlphaScreen L3MBTL1–H3K9me1 peptide binding. 230,000 compounds, 0.66% hits; also: nearly all actives have a fitted effect of over 60% in size
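L3MBTL1 50 nM + b-AHA-H3(1-15)K9me1 75 nM, 30 min RT; compound added, 30 min RT; streptavidin donor/Ni-chelate acceptor beads 10 ug/mL each final, 30 min RT dark; AlphaScreen read.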
KDM4E inh = blocks human JMJD2E demethylase activity. JMJD2E catalytic domain, FDH-coupled NADH fluorescence (FDH is formaldehyde dehydrogenase). Potency, µM (doses to about 57.1 µM), without a hit: at the top dose activity change, negative = inhibition, usual class: inhibitors. 230,000 compounds, 1.6% hits. AID 2147; active = well fitted inhibition curve with a large enough effect, not every such curve was filed as active; inconclusive = small, poorly fitted or top-dose-only effect, or another doubt; inactive = no such curve, though single readings can be large or run the other way;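 also: 0% = wells with enzyme and -100% = buffer wells without enzyme; nearly all actives have a fitted effect of over 50% in size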
* = called active by the depositor; i = inactive; ? = inconclusive; / = not tested or not shown; [ ] = another dose, or the depositor's remark. Shown is part of a subset that was picked to be rich in hits. Unless noted, calls follow the shape of the dose curve; as a rule, active = well fitted curve in the direction sought with a large enough effect; inconclusive = small, poorly fitted or top-dose-only effect, or another doubt; inactive = no such curve, though single readings can be large; an effect the other way counts as inactive or inconclusive. Unless noted, % is scaled to controls: 0 for no effect and ±100 for the full control effect; potency is read from the fitted curve at half-maximal effect.

SMILES | RECQ1 inh | BLM inh | APE1 inh | TDP1 inh | L3MBTL1 inh | KDM4E inh
Cc1ccc(/C=N/NC(=O)CNC(=O)COc2ccccc2)cc1 | -2% | 5% | 7% | -1% | -3% | 0%
O=C(O)Cc1c(Cl)ccc(Cl)c1Cl | 6% | -8% | -4% | 9% | / | /
CCCOP(=O)(c1ccc(N(C)C)cc1)C(O)c1ccncc1 (centres undefined) | 14% | -2% | 12% | -2% | / | 18µM*
Cc1cc(C)c2ccc(N)nc2c1O | -3% | -6% | -1% | 6% | 4% | 25µM*
CCOc1ccc(N(CC)S(=O)(=O)N2CCCC(C(=O)NCc3ccccc3Cl)C2)cc1 (centres undefined) | / | -8% | / | 0% | / | /
Cn1cncc1C#Cc1ccc2cc(C3(O)CCCCC3)oc(=O)c2c1 | / | / | 4% | 56µM* | -1% | /
CC(C)CSc1n[nH]c(=S)s1 | -1% | 0% | 0% | 8% | 2% | 10µM*
CCc1ccc2[nH]c(=O)c(CN(Cc3ccco3)Cc3nnnn3Cc3ccco3)cc2c1 | / | / | / | 7% | / | /
O=C(N/N=C/c1ccccn1)c1cc(-c2ccccc2)nc2ccccc12 | -8% | -6% | -3% | / | -24% | 25µM*
Cn1nc(-c2ccc(F)cc2)nc2c(=O)n(C)c(=O)nc1-2 | / | / | / | 1% | / | /
CCOC(=O)c1c(-c2ccc(Cl)cc2)csc1NC(=O)CNCc1ccco1 | -12% | -12% | ? | / | / | 25µM*
CCOC(=O)c1cc(-c2ccccc2C)nn1Cc1cc(CC)no1 | / | / | 6% | 56µM* | 57% | /
COc1cccc([C@@H]2Oc3ccc(OC)cc3[C@H](O)[C@H]2O)c1 | i | 1% | 2% | 5% | / | 13%
CNc1oc(-c2cccc(Br)c2)nc1C#N | / | / | 25% | / | / | /
COc1ccc(C2Nc3ccccc3C(=O)N2Cc2cccc(Cl)c2)cc1COc1ccc(NC(C)=O)cc1 (centres undefined) | / | / | / | 1% | / | /
Oc1ccc(/C=N/NC(=S)Nc2cccnc2)c(O)c1O | 3.5µM* | -20% | 0.79µM* | / | / | 2.2µM*
O=C(N/N=C/c1cc(Cl)cc([N+](=O)[O-])c1O)c1cc(-c2ccccn2)nc2ccccc12 | -10% | -12% | 1% | / | / | 22µM*
COC(=O)c1ccc(-c2ccc(C(c3c(C)[nH][nH]c3=O)c3c(C)[nH][nH]c3=O)o2)cc1 | -11% | -18% | -11% | -11% | / | ?
COc1ccccc1NCCC(=O)O | i | 0% | 4% | -7% | / | 6%
COc1ccc(/C=N/NC(=O)Cn2nc([N+](=O)[O-])cc2C)c(OC)c1OC | -2% | -1% | 1% | 0% | 1% | 4%
O=C(CNC(=O)c1ccc2cc[nH]c2c1)OC(C(=O)Nc1cc(C(F)(F)F)ccc1Cl)c1ccccc1 (centres undefined) | / | / | / | 1% | / | /
S=C(Nc1cccnc1)Nc1cccc2cnccc12 | 4% | -16% | -5% | 3% | -8% | 14µM*
CCOC(=O)c1c(OCC)[nH]c2c1cc(O)c1ccccc12 | -7% | -9% | -2% | 6% | -6% | 22µM*
O=C1OCCC1N(C(=O)C1CC1)c1cccc(Cl)c1 (centres undefined) | -5% | 2% | -2% | -5% | / | /
Cc1ccc(-c2nc(-c3ccccc3)no2)c(Cl)c1 | -11% | -13% | 18% | 56µM* | 31% | -1%
O=C(Nc1ccccc1)/C(=C/c1ccccc1)c1ccccc1 | -19% | -7% | -4% | 6% | -3% | 28µM*
O=C(Cn1c(=O)n(Cc2ccc(C(=O)NCc3ccc4c(c3)OCO4)cc2)c(=O)c2ccccc21)Nc1ccc(F)cc1F | / | -15% | / | 25µM* | / | /
CCOc1ccc(C(=O)NCc2nc3cccnc3n2Cc2cccc(OC)c2)cc1 | / | 1% | / | 4% | / | /

High-throughput results: PubChem, National Center for Advancing Translational Sciences (NCATS)
